These results are taken from the supplement of paper PMC3334620.

The full ranking holds about 33,000 sequences; the median of “E-score (-0.5 to 0.5)” is about -0.013, and the highest 2% start at about 0.3. This excerpt belongs to a sample that is enriched for the highest values.

The assay has as its target T1, Msn1 (UniProt P22148).
T1 sequence: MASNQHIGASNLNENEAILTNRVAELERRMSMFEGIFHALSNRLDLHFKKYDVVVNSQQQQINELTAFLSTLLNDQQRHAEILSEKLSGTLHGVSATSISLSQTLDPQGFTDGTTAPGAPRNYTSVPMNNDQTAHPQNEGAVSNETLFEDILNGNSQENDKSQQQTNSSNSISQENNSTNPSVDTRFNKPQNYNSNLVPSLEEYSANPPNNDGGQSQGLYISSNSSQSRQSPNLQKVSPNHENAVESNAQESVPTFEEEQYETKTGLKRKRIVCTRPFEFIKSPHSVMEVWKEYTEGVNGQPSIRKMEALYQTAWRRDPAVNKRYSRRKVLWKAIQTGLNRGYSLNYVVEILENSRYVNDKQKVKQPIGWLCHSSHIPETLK
Put plainly: PBM E-score (8-mer binding enrichment) (E-score (-0.5 to 0.5)); higher = stronger / more preferred TF binding. Conditions: protein concentration: 200 nM; construct: GST-full length. The procedure, abridged: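 Yeast transcription factors, full-length or as DNA-binding domains, were expressed with a GST tag using PURExpress in vitro transcription/translation. At about 100-200 nM they were applied to universal all-10-mer Agilent arrays, double-stranded by primer extension on fresh or once-stripped slides. Fluorescent anti-GST detected bound protein, and masliner normalised the scans. E-scores for ungapped eight-base words, pooled with reverse complements, came from the Universal PBM Analysis Suite.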
For ACATTTCC, the “PBM E-score” value worked out at 0.329.
The same measure for GAGACAAA: 0.442; for ACTTCCCT: -0.185.
For the sequence GCTTGTAC, the “PBM E-score” value is 0.267.
Turning to CCAAAGTA, the “PBM E-score” value is -0.0844.
As to GAATTGGC, the “PBM E-score” value is -0.278.
With GTGATCTA, the “PBM E-score” value came to 0.00906.
For the sequence ACTCAAAG, the “PBM E-score” value turned out to be 0.0435.
Take ATCCGAAT: the “PBM E-score” value came out at 0.309.
With ATGGACCC, the “PBM E-score” value was found to be -0.0808.
For the sequence ATGCAGAG, the “PBM E-score” value is -0.253.
Take CCCATGTA: the “PBM E-score” value is 0.0749.
Take GAGTCCAA: the “PBM E-score” value amounted to -0.0901.
Regarding TGTCCACA, the “PBM E-score” value came to 0.455.
With TGAGAGAA, the “PBM E-score” value is 0.00621.
For CATATTAG, the “PBM E-score” value was 0.193.
As for CATGTCAG, the “PBM E-score” value came out at 0.208.
In the case of AGCACCAA, the “PBM E-score” value was 0.0195.
Take CATATGCC: the “PBM E-score” value was 0.00819.
In the case of CGTCTTAA, the “PBM E-score” value was 0.0585.
AGCGCATA: the “PBM E-score” value is 0.034.
The same measure for CATTTGCC: -0.00883; for ATTTGTCA: 0.46.
As to AGGACATG, the “PBM E-score” value worked out at 0.484.
For the sequence GCTGAACA, the “PBM E-score” value was 0.00499.
On to TACATGGA, for which the “PBM E-score” value was 0.193.
Take CGTTTCAG: the “PBM E-score” value amounted to 0.176.
Turning to AACGAATA, the “PBM E-score” value came to -0.0354.
With GAAAAGTA, the “PBM E-score” value is 0.167.
Regarding ATGTCGCC, the “PBM E-score” value is 0.115.
Regarding CCGTGTCA, the “PBM E-score” value was 0.121.
On to AGAATGTA, for which the “PBM E-score” value stood at 0.167.
ACACATAG: the “PBM E-score” value is 0.0311.
In the case of CTCTGTCA, the “PBM E-score” value was -0.0435.
For the sequence GGACACCC, the “PBM E-score” value is -0.0113.
Then AAGGACTG, with -0.0408.
For the sequence ACGGACCA, the “PBM E-score” value worked out at 0.0706.
Take AACGACAG: the “PBM E-score” value was -0.0454.
As for ACACATTC, the “PBM E-score” value was determined as 0.11.
With AAGGACAT, the “PBM E-score” value was 0.49.
Turning to CAGACATC, the “PBM E-score” value is 0.246.
For the sequence ACAAATCT, the “PBM E-score” value was found to be 0.308.
For CAGTGTCG, the “PBM E-score” value was 0.0205.
The same measure for ATGTGACG: -0.223; for TGACACAA: 0.183; for AGAGACCT: -0.012.
As to ACACGGAC, the “PBM E-score” value turned out to be 0.32.
On to GGCTAAGA, for which the “PBM E-score” value is 0.0666.
For the sequence GTCCGACA, the “PBM E-score” value came out at 0.322.
On to CAAGAAAG, for which the “PBM E-score” value was 0.0067.
The same measure for CGCTCTGC: -0.112.
In the case of CTAGTACC, the “PBM E-score” value came out at -0.0261.
On to CTTTGTCA, for which the “PBM E-score” value turned out to be 0.311.
Regarding CATTTGTC, the “PBM E-score” value was determined as 0.485.
Consider TTGGACAA, for which the “PBM E-score” value stood at 0.47.
In the case of GTTGATTA, the “PBM E-score” value was 0.135.
Then CAAATTAA, with 0.0951; and ATACCATA, with 0.0438; and ACCCGTCC, with -0.0862.
For the sequence AGACATGA, the “PBM E-score” value was 0.226.
The same measure for AGACATAT: 0.47.
Then AACCACGT, with -0.0931.
In the case of AACATGAC, the “PBM E-score” value turned out to be 0.0901.
As for AACAGTAG, the “PBM E-score” value is -0.0756.
Consider CTGTCCCA, for which the “PBM E-score” value is 0.281.
For the sequence AATTTGTA, the “PBM E-score” value is 0.28.
For the sequence ACGACAAG, the “PBM E-score” value was determined as 0.0652.
Then CTTGTTCA, with -0.0388.
Turning to CCCGACAC, the “PBM E-score” value was -0.0956.
In the case of GGACATAC, the “PBM E-score” value amounted to 0.48.
With AAAAGACG, the “PBM E-score” value came out at 0.135.
On to ACAAACGT, for which the “PBM E-score” value was found to be 0.244.
Regarding AAGTCTTG, the “PBM E-score” value was 0.0419.
ATGTGACA: the “PBM E-score” value was 0.305.
Consider GTCCTAAA, for which the “PBM E-score” value came out at 0.365.
For the sequence CCTTTGGC, the “PBM E-score” value was -0.132.
For ATGGAAAT, the “PBM E-score” value is 0.0754.
As to AAAAAGTG, the “PBM E-score” value is -0.0627.
Regarding TCGGGAAA, the “PBM E-score” value was 0.176.
Then TCAGGACA, with 0.461; and AGACACAC, with 0.133.
With AAGTACAC, the “PBM E-score” value was 0.192.
Take CCAAAGAG: the “PBM E-score” value was -0.0341.
Take GACATAGA: the “PBM E-score” value came to 0.36.
Then TCTTTCCA, with -0.0394.
The same measure for GGGACAGA: 0.262.
